Bioassay records: PubChem, National Center for Advancing Translational Sciences (NCATS)
Shown are actives, neighbours in structure and some others; about 14% of the full set was active somewhere.
HADH2 inhib – inhibitors of human HADH2 dehydrogenase; recombinant HADH2, NADH fluorescence, beta-hydroxybutyryl-CoA; Q99714; 73,000 tested, 3.4% active; Potency, µM (series often up to 57.1 µM), without a hit: top-dose activity change, negative = inhibition, most hits filed as inhibitors; further: potency means the concentration at half of the fitted maximal effect; on the % scale 0 is the no-effect control and ±100 the full control effect; nearly all actives have a fitted effect of over 60% in size
Target sequence (Q99714 whole entry, looked up, one chain of several): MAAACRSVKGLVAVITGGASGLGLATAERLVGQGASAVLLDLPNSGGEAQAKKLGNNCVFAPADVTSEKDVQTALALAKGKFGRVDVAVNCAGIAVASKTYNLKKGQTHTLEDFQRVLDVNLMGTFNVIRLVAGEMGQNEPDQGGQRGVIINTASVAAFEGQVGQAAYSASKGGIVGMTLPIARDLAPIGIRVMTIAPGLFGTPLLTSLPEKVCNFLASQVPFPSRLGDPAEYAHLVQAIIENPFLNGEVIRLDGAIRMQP
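E. coli-expressed His-tagged HADH2 tested at 20 nM in alkaline Tris buffer (pH 9.0); oxidation of 90 uM beta-hydroxybutyryl-CoA with 1 mM NAD+ tracked fluorimetrically for 4 min.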
4-MU autofl – 4-MU region autofluorescence; max dye-equivalent concentration, M; compound autofluorescence, 340/450 nm, 4-MU equivalents; active compounds read high; 59,000 tested, 11% active; AID 589; in the data active means max dye-equivalent concentration above about 10 nM; inconclusive means mostly about 1.1 nM to 9.6 nM
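Compounds in 100 mM Tris, pH 8.0, sat 15 min at room temperature before fluorescence was read at 340 nm excitation/450 nm emission; a per-plate six-point 4-MU standard curve converted signals to dye-equivalent concentration at each compound concentration.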
AID923 – qHTS Assay for Allosteric/Competitive Inhibitors of Caspase-1: Spectroscopic Profiling in AFC Spectral Region | Potency, µM (top dose mostly 57.5 µM), for inactives: at the top dose fluorescence increase, hits mostly activators | 75,000 tested, 1.1% active | AID 923, 2007 | compound fluorescence, AFC spectral region (405/520 nm); further: potency means the concentration at half of the fitted maximal effect; 0% is about no effect
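Compound autofluorescence profiled at 405 nm ex/520 nm em during kinetic caspase 1 run (50 nM enzyme, 5 uM Ac-WEHD-AFC, HEPES pH 7.5, 10 mM DTT). Titration up to 57 uM; baseline from regression intercept, normalized to AFC standard curve.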
HSD17B inhib – inhibitors of human HSD17B10 dehydrogenase | recombinant HSD17B10, NADH fluorescence kinetic | Potency, µM (doses to about 57.1 µM), for the others: top-dose activity change, negative = inhibition, most hits filed as inhibitors | AID 893 | 75,000 tested, 7.6% active | Q99714;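 further: the protocol describes HADH2 (HSD17B10) and not the HSD17B4 of the title; potency means the concentration at half of the fitted maximal effect; on the % scale 0 is the no-effect control and ±100 the full control effect; nearly all actives have a fitted effect of over 70% in size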
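20 nM HADH2, pH 9.0 Tris/Tween; cpd preinc 15 min RT; start w/ 1 mM NAD+ + 90 uM b-hydroxybutyryl-CoA; kinetic fluor ex360/em450 q30s x 4 min; delta last-first.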
A350 autofl – compound fluoresces in the Alexa 350 spectral region. 59,000 tested, 11% active. Compound autofluorescence, 340/450 nm, Alexa 350 dye-equivalents; active compounds read high. max dye-equivalent concentration, M; in the data active means max dye-equivalent concentration above about 10 nM; inconclusive means mostly about 1.1 nM to 9.6 nM
CRE Fsk mod – CRE-bla signaling modulation under forskolin stimulation; CHO CRE-bla reporter (cAMP response element driving beta-lactamase), forskolin EC10, beta-lactamase ratio; Potency, µM (titrated, usually from 38.2 µM), without a hit: at the highest dose activity change, negative = inhibition, actives largely listed as activators; 71,000 tested, 2.5% active; active means well fitted activation curve with a large enough effect in the signal ratio, with a control signal flat, not every such curve was filed as active; inconclusive means small, poorly fitted or top-dose-only effect, or effect the other way, or a change in a side signal; the % refers to the signal ratio; further: potency means the concentration at half of the fitted maximal effect; % of control where 0% means no effect
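Modulation of forskolin-driven signalling is measured in CHO cells carrying a CRE-controlled beta-lactamase reporter. Cells are stimulated with EC10 NKH 477 in the presence of titrated compound for 3 h at 37 °C, then loaded with CCF4 for 2 h at room temperature.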
* = called active by the depositor; [ ] = another dose, or the depositor's remark. Unless noted, the call rests on the fitted dose curve; in most records, active means well fitted curve in the direction sought with a large enough effect; inconclusive means small, poorly fitted or top-dose-only effect, or another doubt; inactive means no such curve, though single readings can be large; an effect the other way counts as inactive or inconclusive.

How did Cc1nc(-c2cnn(-c3ccccc3)c2)c2cc(C)oc2n1 do in these assays?
HADH2 inhib: 25µM*; 4-MU autofl: inactive; AID923: 1%; HSD17B inhib: 32µM*; A350 autofl: inconclusive; CRE Fsk mod: 4µM*

How did CCCn1c(=O)c(C(=O)Nc2ccccc2C(=O)OCC)c(O)c2ccccc21 do in these assays?
HADH2 inhib: 24%; 4-MU autofl: 8.1e-08M*; AID923: -1%; HSD17B inhib: -4%; A350 autofl: 1.1e-07M*; CRE Fsk mod: inconclusive

Results for COc1cccc(C2CC(c3cccc(C)c3)n3ncnc3N2)c1 (stereo unspecified) ?
HADH2 inhib: 8%; AID923: -2%; HSD17B inhib: -5%; CRE Fsk mod: 12%

What do the screens show for `CCC(=O)Nc1cc2c(cc1C(C)=O)OCCO2`?
HADH2 inhib: 10%; AID923: 0%; HSD17B inhib: 32µM*; CRE Fsk mod: 21%

Results for COCC(=O)NCCNc1nc2ccc(C)cc2cc1C ?
HADH2 inhib: -14%; 4-MU autofl: 4.4e-08M*; AID923: 1%; HSD17B inhib: 32µM*; A350 autofl: 4.3e-08M*; CRE Fsk mod: 7%

What do the screens show for `Cn1c(=O)n(CCc2ccccc2)c(=O)c2c1ncn2Cc1ccccc1`?
4-MU autofl: inactive; A350 autofl: inactive

What do the screens show for `CCCCOC(=O)Nc1nnc(CCOCC)s1`?
HADH2 inhib: 17%; 4-MU autofl: inconclusive; AID923: 7%; HSD17B inhib: 25µM*; A350 autofl: inconclusive; CRE Fsk mod: inconclusive

Results for Cc1cc(C)c2cc(CN(Cc3ccco3)C(=O)NCc3ccccc3)c(=O)[nH]c2c1 ?
HADH2 inhib: -5%; 4-MU autofl: inactive; AID923: -1%; HSD17B inhib: inconclusive; A350 autofl: inactive; CRE Fsk mod: -9%

Results for CCOC(=O)c1c(NC(=O)c2nn(CC)cc2Br)c(C#N)cn1-c1ccccc1 ?
HADH2 inhib: inconclusive; 4-MU autofl: inactive; AID923: -2%; HSD17B inhib: inconclusive; A350 autofl: inactive; CRE Fsk mod: 2.5µM*

What do the screens show for `CCCCc1nc2c(c3c1CC(C)OC3)CN(CCC(C)C)CC2` (stereo unspecified)?
HADH2 inhib: 8%[11.4 µM]; AID923: 0%[11.5 µM]; HSD17B inhib: 3%[11.4 µM]

How did CCOC(=O)c1cc(C#N)c(N)nc1C do in these assays?
HADH2 inhib: 16%; 4-MU autofl: inactive; AID923: 0%; HSD17B inhib: 32µM*; A350 autofl: inactive; CRE Fsk mod: 10µM*

How did Cn1c2c(c(=O)n(C)c1=O)C(CC(=O)Nc1ccccc1)C(=O)N2 (stereo unspecified) do in these assays?
HADH2 inhib: -1%; 4-MU autofl: 1.1e-07M*; AID923: -1%; HSD17B inhib: inconclusive; A350 autofl: 1.2e-07M*; CRE Fsk mod: -4%

Results for Cn1c(SCC(=O)c2ccc(F)cc2)nnc1-c1cnccn1 ?
HADH2 inhib: -2%; 4-MU autofl: inactive; AID923: 1%; HSD17B inhib: -8%; A350 autofl: inactive; CRE Fsk mod: -4%

How did O=C(NCc1ccccn1)c1ccc(NC(=O)c2ccco2)cc1 do in these assays?
HADH2 inhib: 2%; 4-MU autofl: inactive; AID923: 0%; HSD17B inhib: 6%; A350 autofl: inactive; CRE Fsk mod: -5%

Results for Cc1coc(NC(=O)CSc2nc(-c3ccncc3)cc(C(F)(F)F)c2C#N)n1 ?
HADH2 inhib: 22%; 4-MU autofl: 7.2e-08M*; AID923: 3%; HSD17B inhib: -6%; A350 autofl: 5.8e-08M*; CRE Fsk mod: 16%

How did NC(=O)c1ccsc1NC(=O)c1nc(-c2ccccc2)n(-c2ccccc2)n1 do in these assays?
HADH2 inhib: 123%; 4-MU autofl: 2.4e-07M*; AID923: -1%; HSD17B inhib: 11%; A350 autofl: 3.8e-07M*; CRE Fsk mod: inconclusive

Results for O=C1CN2CCN(CC2)CC(=O)Nc2ccc(cc2)S(=O)(=O)c2ccc(cc2)NC(=O)CN2CCN(CC2)CC(=O)Nc2ccc(cc2)S(=O)(=O)c2ccc(cc2)N1 ?
HADH2 inhib: 6%[11.4 µM]; 4-MU autofl: inactive; AID923: -1%[11.5 µM]; HSD17B inhib: -9%[11.4 µM]; A350 autofl: inactive; CRE Fsk mod: 1%[7.6 µM]

Results for COCCNC(=O)CN(Cc1ccc2c(c1)OCO2)C(=O)CCC(=O)Nc1nccs1 ?
HADH2 inhib: -1%; 4-MU autofl: 2.6e-08M*; AID923: 0%; HSD17B inhib: 13%; A350 autofl: 2.3e-08M*; CRE Fsk mod: -6%

Results for Cc1ccc(C(=O)Nc2cnc3sc(C)nn3c2=O)cc1 ?
HADH2 inhib: 0%; 4-MU autofl: inactive; AID923: 0%; HSD17B inhib: 0%; A350 autofl: inactive; CRE Fsk mod: inconclusive

What do the screens show for `COc1cc(CNc2cccc(F)c2)cc(Br)c1O`?
HADH2 inhib: 13µM*; AID923: 0%; HSD17B inhib: -24%; CRE Fsk mod: 11%

How did CCN(CC)c1nc(N)c2c(N)n(-c3ccccc3C)c(=S)c(C#N)c2c1C#N do in these assays?
HADH2 inhib: inconclusive; 4-MU autofl: inconclusive; AID923: 0%; HSD17B inhib: inconclusive; A350 autofl: inconclusive; CRE Fsk mod: inconclusive

Results for Cc1nn(Cc2ccccc2Cl)c2sc(C(=O)NCCCn3ccnc3)cc12 ?
HADH2 inhib: 7%; 4-MU autofl: inconclusive; AID923: 0%; HSD17B inhib: -1%; A350 autofl: 1.3e-08M*; CRE Fsk mod: 23%

Results for Cc1cnc(CNc2cc(-c3cccc(NS(C)(=O)=O)c3)ncn2)cn1 ?
HADH2 inhib: inconclusive; 4-MU autofl: inactive; AID923: 2%; HSD17B inhib: -16%; A350 autofl: inactive; CRE Fsk mod: 2%

What do the screens show for `COc1ccccc1-c1cncnc1NCCNC(C)=O`?
HADH2 inhib: 16µM*; 4-MU autofl: inactive; AID923: 1%; HSD17B inhib: inconclusive; A350 autofl: inactive; CRE Fsk mod: 0%

Results for Cc1oc2c(CN3CCCC3)c(O)ccc2c(=O)c1-c1ccc(Br)cc1 ?
HADH2 inhib: inactive; 4-MU autofl: 3.4e-06M*; AID923: 2%; HSD17B inhib: 32µM*; A350 autofl: 5.5e-06M*; CRE Fsk mod: 6%

What do the screens show for `CC(C)NC(=O)N1CCC2(CC1)CCN(C(=O)c1cc(C(F)(F)F)cc(C(F)(F)F)c1)CC2`?
HADH2 inhib: 7%; 4-MU autofl: inactive; AID923: 3%; HSD17B inhib: 2%; A350 autofl: inactive; CRE Fsk mod: 0%

Results for COC(=O)CNC(=O)c1ccc(=O)oc1 ?
HADH2 inhib: 2%; 4-MU autofl: 1.3e-07M*; AID923: 4%; HSD17B inhib: 171%; A350 autofl: 1.3e-07M*; CRE Fsk mod: -24%
